# Experimental data as given in the supplement of paper PMC10498489.
# Screen size: about 2,300 compounds; about 330 (14%) showed activity. Only a sample is shown. Values without a mark were called inactive.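 The calls were made as follows: active = median modified Z-score above 1.96; inactive = 1.96 or below.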
# Test system: HepG2 Srxn1-GFP reporter cells (+30 nM CDDO-Me)
# Assay: Srxn1-GFP intensity median modified Z-score relative to plate median; higher = stronger NRF2 / oxidative stress reporter activation, active = hit call of the paper
# Settings: 10 µM; exposure time: 24h
# How it was run: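 The per-plate modified Z-score of GFP intensity, taken as a median across replicates, is what each value represents. Three replicate plates of HepG2 Srxn1-GFP BAC reporter cells were exposed for 24 h to an NRF2 activator at 30 nM combined with compound at 10 μM (≤0.1% DMSO). Cytoplasmic GFP per cell was read from confocal images, excluding any with under 100 cells, and scaling used 1.4826 × median absolute deviation.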
row,Compound,Srxn1-GFP intensity median modified Z-score
1,CCN(C)C(=O)Oc1cccc([C@H](C)N(C)C)c1 [euspeclibcmpd2067],-0.306
2,COC[C@]12CN(C=O)C3[C@@H]4[C@H](OC)C1[C@]3(C1CC3(O)C(OC)C(O)[C@]4(OC(C)=O)C1C3OC(=O)c1ccccc1)[C@@H](OC)C[C@H]2O (stereo not given in full) [euspeclibcmpd1413],-0.00565
3,COc1cc2c(cc1O)CC1c3c(cc(O)c(OC)c3-2)CCN1C (stereo not given) [euspeclibcmpd1326],-0.347
4,COc1ccc2c(c1O)-c1c(OC)c(OC)cc3c1[C@H](C2)N(C)CC3 [euspeclibcmpd1537],-0.343
5,COc1cc2c3cc1Oc1c(OC)c(OC)cc4c1[C@@H](Cc1cccc(c1)Oc1ccc(c(O)c1)C[C@@H]3N(C)CC2)N(C)CC4 [euspeclibcmpd1812],2.31 (active)
6,O=C(NC(O)C(Cl)(Cl)Cl)NC(O)C(Cl)(Cl)Cl (stereo not given) [euspeclibcmpd2304],0.189
7,c1ccc2nc(N3CCNCC3)ccc2c1 [euspeclibcmpd578],-0.285
8,C[C@@H]1CC(Cl)CCC1C(=O)OC(C)(C)C (stereo not given in full) [euspeclibcmpd1756],-0.159
9,CNC(C)(C)Cc1ccccc1 [euspeclibcmpd691],0.194
10,C[N+]1(C)CCc2cc3c(cc2[C@H]1C1OC(=O)c2c1ccc1c2OCO1)OCO3 (stereo not given in full) [euspeclibcmpd1466],2.41 (active)
11,CN1CCc2cc3c(cc2[C@H]1C1OC(=O)c2c1ccc1c2OCO1)OCO3 (stereo not given in full) [euspeclibcmpd1552],-0.0938
12,C#CCN(C)C(C)Cc1ccccc1 (stereo not given) [euspeclibcmpd993],-0.386
13,CCC1(CO)C(=O)NC(=O)NC1=O,1.07
14,COc1cc2occc2c2oc(=O)ccc12 [euspeclibcmpd1717],-0.121
15,NCC(=O)c1ccccc1 [euspeclibcmpd1673],3.04 (active)
16,NCCc1ccccc1 [euspeclibcmpd2078],0.0184
17,O=C(O)Cc1ccccc1 [euspeclibcmpd2440],-0.295
18,C[N+]1([O-])C2CCC1CC(OC(=O)C(CO)c1ccccc1)C2 (stereo not given) [euspeclibcmpd2322],-0.247
19,C=CCC1(C(C)CCC)C(=O)NC(=S)NC1=O (stereo not given) [euspeclibcmpd2148],-0.0652
20,O=P1(NCCBr)OCCCN1CCCl (stereo not given),0.805
21,CNCC(O)c1ccc(O)cc1 (stereo not given) [euspeclibcmpd1199],0.983
22,COC(=O)C1=CO[C@@H](C)C2CN3CC[C@]4(C(=O)Nc5ccccc54)C3C[C@H]12 (stereo not given in full) [euspeclibcmpd2321],-0.26
23,CCCN(CCC)CCc1cccc2[nH]c(O)cc12 [euspeclibcmpd2384],-0.25
24,CCN(C(C)=O)c1cccc(-c2ccnc3c(C#N)cnn23)c1 [euspeclibcmpd886],-0.312
25,CC1(C)C(C=C(Cl)Cl)C1C(=O)OCc1cccc(Oc2ccccc2)c1 (stereo not given) [euspeclibcmpd989],-0.481

row,Compound,Srxn1-GFP intensity median modified Z-score
1,CC(N)Cc1ccc(O)cc1 (stereo not given) [euspeclibcmpd2033],-0.0916
2,O=C1C(=O)c2ccccc2-c2ccccc21,0.845
3,O=C1C=CC(=O)c2ccccc21 [euspeclibcmpd1754],32.6 (active)
4,O=C1c2ccccc2C(=O)c2ccccc21 [euspeclibcmpd2403],-0.277
5,O=c1c(O)c(-c2ccc(O)c(O)c2)oc2c(O)c(O)cc(O)c12 [euspeclibcmpd1684],-0.455
6,C[C@]12CCC3C(CC[C@H]4C[C@@H](O)CC[C@]34C)C1CCC2=O (stereo not given in full) [euspeclibcmpd2371],-0.083
7,N[C@H](CO)Cc1ccccc1 [euspeclibcmpd1743],-0.578
8,O=[N+]([O-])c1ccc([As](=O)(O)O)cc1 [euspeclibcmpd2468],0.0717
9,CC(=O)Nc1cc([As](=O)(O)O)ccc1O [euspeclibcmpd2446],0.0429
10,O=[N+]([O-])c1cc([As](=O)(O)O)ccc1O [euspeclibcmpd2449],14.6 (active)
11,c1cncc(C2=NCCC2)c1 [euspeclibcmpd2209],0
12,COc1ccc(/C=C/c2cc(O)cc(O)c2)cc1 [euspeclibcmpd1373],0.31
13,COc1cc2c(cc1OC)[C@@]13CCN4CC5=CCOC6CC(=O)N2C1[C@H]6[C@H]5C[C@H]43 (stereo not given in full) [euspeclibcmpd1053],1.74
14,C=CCN1CCC23c4c5ccc(O)c4OC2C(=O)CC[C@@]3(O)[C@H]1C5 (stereo not given in full) [euspeclibcmpd455],-0.148
15,C[C@@H]([C@H](O)c1ccccc1)N(C)C [euspeclibcmpd1255],0.2
16,CC(CCc1ccccc1)NC(C)C(O)c1ccc(O)cc1 (stereo not given) [euspeclibcmpd217],6.08 (active)
17,CC(Cc1ccc(O)cc1)NCC(O)c1cc(O)cc(O)c1 (stereo not given) [euspeclibcmpd366],0.124
18,CC1(C)C(C=C(Cl)Cl)C1C(=O)OC(C#N)c1cccc(Oc2ccccc2)c1 (stereo not given) [euspeclibcmpd1141],-0.358
19,O=C(COc1ccc2ccccc2c1)N1CCN(Cc2ccc3c(c2)OCO3)CC1,4.61 (active)
20,O=C(COc1ccc(Br)cc1Cl)N1CCN(Cc2ccc3c(c2)OCO3)CC1,0.363
21,C=CCc1ccc2c(c1)OCO2 [euspeclibcmpd1477],-0.318
22,CCOP(=S)(OCC)Oc1nc(Cl)c(Cl)cc1Cl [euspeclibcmpd1024],0.883
23,COc1cccc2c1cc([N+](=O)[O-])c1c(C(=O)O)cc3c(c12)OCO3 [euspeclibcmpd2326],0.769
24,COC(C)CC(=O)Nc1ccc([N+](=O)[O-])c(C(F)(F)F)c1 (stereo not given),1.79
25,N=c1ccc(C(N)=O)c[nH]1 [euspeclibcmpd1777],0.117

row,Compound,Srxn1-GFP intensity median modified Z-score
1,CN1C2CC[C@@H]1C[C@@H](OC(=O)C(CO)c1ccccc1)C2 (stereo not given in full) [euspeclibcmpd2101],0.179
2,Cc1cc2c(C(C)C)c(O)c(O)c(C=O)c2c(O)c1-c1c(C)cc2c(C(C)C)c(O)c(O)c(C=O)c2c1O [euspeclibcmpd1471],3.88 (active)
3,Cc1cc2c(C(C)C)c(O)c(O)c(C=O)c2c(O)c1-c1c(C)cc2c(C(C)C)c(O)c(O)c(C=O)c2c1O [euspeclibcmpd2093],3.73 (active)
4,CN1C2CCC1CC(OC(=O)C(CO)c1ccccc1)C2 (stereo not given) [euspeclibcmpd2059],-0.875
5,CC[C@@]1(O)C(=O)OCc2c1cc1n(c2=O)Cc2cc3ccccc3nc2-1 [euspeclibcmpd1447],-0.602
6,COP(=O)(OC)C(O)C(Cl)(Cl)Cl (stereo not given) [euspeclibcmpd866],3.07 (active)
7,CCC(COC(=O)c1cc(OC)c(OC)c(OC)c1)(c1ccccc1)N(C)C (stereo not given) [euspeclibcmpd1183],-0.264
8,Oc1ccc2c3c1OC1[C@@H](O)CC[C@@]4(O)[C@@H](C2)N(CC2CCC2)CC[C@]314 (stereo not given in full) [euspeclibcmpd978],0.208
9,COC(=O)C(c1ccccc1)C1CCCCN1 (stereo not given) [euspeclibcmpd885],-0.181
10,CN(C)C(=O)Oc1cccc([N+](C)(C)C)c1 [euspeclibcmpd207],0.0711
11,CC(C)c1cc2c(c(O)c1O)[C@@]1(C(=O)O)CCCC(C)(C)C1CC2 (stereo not given in full) [euspeclibcmpd2302],5.33 (active)
12,c1ccc2c(c1)Nc1ccccc1S2 [euspeclibcmpd928],0.0728
13,NCCc1c[nH]c2ccccc12 [euspeclibcmpd1506],-0.231
14,S=C=NCc1ccccc1 [euspeclibcmpd1105],100 (active)
15,NNCc1ccccc1 [euspeclibcmpd1327],0.32
16,CC(=O)c1c(O)cc(C)oc1=O [euspeclibcmpd1006],15.5 (active)
17,CN(C)C1C(=O)C(C(N)=O)C(=O)[C@@]2(O)C(=O)C3C(=O)c4c(O)ccc(Cl)c4[C@@](C)(O)[C@H]3C[C@@H]12 (stereo not given in full) [euspeclibcmpd61],0.0407
18,NCC(CC(=O)O)c1ccc(Cl)cc1 (stereo not given) [euspeclibcmpd593],-0.2
19,CN(C)C1C(=O)C(C(N)=O)C(=O)[C@@]2(O)C(=O)C3C(=O)c4c(O)cccc4[C@@](C)(O)[C@H]3C[C@@H]12 (stereo not given in full) [euspeclibcmpd288],0.167
20,CC(C)(O)[C@@H]1[C@H]2OC(=O)[C@@H]1[C@]1(O)C[C@H]3O[C@]34C(=O)O[C@H]2[C@]14C [euspeclibcmpd1439],-0.455
21,C=C(C)[C@@H]1[C@H]2OC(=O)[C@@H]1[C@]1(O)C[C@H]3O[C@]34C(=O)O[C@H]2[C@]14C [euspeclibcmpd1351],17.9 (active)
22,CCC(C)C(=O)O[C@@H]1C[C@@]2(C)[C@H](c3ccoc3)OC(=O)CC23OC2(C)OC34[C@H](OC(=O)C(C)C)[C@@]3(O)[C@@H](OC(=O)C5(C)OC5C)[C@@]5(C)C[C@]3(O)[C@@](C)([C@H]5CC(=O)OC)C14O2 (stereo not given in full) [euspeclibcmpd1627],0.307
23,COc1c2c(cc3c1OCO3)CC[N+](C)=C2 [euspeclibcmpd2418],0.209
24,CNCC(=O)c1ccc(O)c(O)c1 [euspeclibcmpd922],-1.16
25,CCC1(CC)C(=O)NC(=O)NC1=O [euspeclibcmpd2126],0.302
